From publication PMC5700166

biological target: T1, GST-Ap-NF-kB RHD (Exaiptasia pallida (Aiptasia), UniProt A0A913YAJ5 2-422); assay: protein-binding microarray (PBM); PBM: ~300 nM protein, 6 mM HEPES pH 7.8, 80 mM KCl, 0.5 mM EDTA, 0.5 mM EGTA, 6% glycerol, 35 ng/ul poly-dIdC, 1% milk, 1 h, room temperature; Ap Aiptasia and Nv Nematostella (sea anemones) / Co Capsaspora / Aq Amphimedon (sponge) / Dm Drosophila / Hu human; RHD is the Rel homology domain; high values mean tight binding; settings: dsDNA, one strand shown
T1 sequence: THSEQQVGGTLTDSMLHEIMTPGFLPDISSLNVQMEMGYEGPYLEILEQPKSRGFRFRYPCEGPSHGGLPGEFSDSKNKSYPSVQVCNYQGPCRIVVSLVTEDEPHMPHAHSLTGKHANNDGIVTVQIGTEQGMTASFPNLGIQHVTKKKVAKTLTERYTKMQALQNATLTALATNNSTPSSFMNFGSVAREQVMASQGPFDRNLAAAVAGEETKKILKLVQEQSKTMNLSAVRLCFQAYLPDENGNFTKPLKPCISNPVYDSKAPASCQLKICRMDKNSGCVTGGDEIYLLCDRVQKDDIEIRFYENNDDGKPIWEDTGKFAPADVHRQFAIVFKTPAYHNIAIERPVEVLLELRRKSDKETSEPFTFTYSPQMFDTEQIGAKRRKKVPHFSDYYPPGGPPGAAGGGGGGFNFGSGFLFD

Row | Sequence | binding signal [z-score]
1 | CCGATTAACATCAGGGGGATTCATGATGTTAATCGGGTCTTGATTCGCTTGACGCTGCTG | 8.54
2 | CCGATTAACATCACACAACCCCCTGATGTTAATCGGGTCTTGATTCGCTTGACGCTGCTG | 5.16
3 | CCGATTAACATCAATACTTCCCCTGATGTTAATCGGGTCTTGATTCGCTTGACGCTGCTG | 5.61
4 | CCGATTAACATCAAGATTTCCCATGATGTTAATCGGGTCTTGATTCGCTTGACGCTGCTG | 2.43
5 | CCGATTAACATCAAATTGTCCCCTGATGTTAATCGGGTCTTGATTCGCTTGACGCTGCTG | 4.64
6 | CCGATTAACATCAGGGTATTTTATGATGTTAATCGGGTCTTGATTCGCTTGACGCTGCTG | 5.82
7 | CCGATTAACATCACAATCCCCCCTGATGTTAATCGGGTCTTGATTCGCTTGACGCTGCTG | 8.13
8 | CCGATTAACATCAGGGGAGTTACTGATGTTAATCGGGTCTTGATTCGCTTGACGCTGCTG | 5.46
9 | CCGATTAACATCAGGGGGAAGAATGATGTTAATCGGGTCTTGATTCGCTTGACGCTGCTG | 5.11
10 | CCGATTAACATCAGGGCCTCCCCTGATGTTAATCGGGTCTTGATTCGCTTGACGCTGCTG | 6.07
11 | CCGATTAACATCAAAGTCCCCCTTGATGTTAATCGGGTCTTGATTCGCTTGACGCTGCTG | 7
12 | CCGATTAACATCAGGGGGGTTAATGATGTTAATCGGGTCTTGATTCGCTTGACGCTGCTG | 4.64
13 | CCGATTAACATCAACTTCCCCCCTGATGTTAATCGGGTCTTGATTCGCTTGACGCTGCTG | 7.03
14 | CCGATTAACATCAGGGGGCTATATGATGTTAATCGGGTCTTGATTCGCTTGACGCTGCTG | 3.62
